# In all, about 69,000 compounds went through this assay and about 8,600 (12%) showed an effect of 50% or more. Shown is part of a subset that was picked to be rich in strong results.
# System: Plasmodium berghei
# Test: Screen against P. berghei liver stage (PbLuc), transformed with Luciferase, at 10uM
# Assay type: functional, HepG2
# Details: tested at 10 uM
row,Structure (SMILES),INHIBITION
1,O=C(c1cnccn1)N1CCOC2(CCCN(c3ncccc3F)C2)C1 (stereo not drawn),39.5%
2,CN1CCN(Cc2cccnc2)C(=O)C12CCN(Cc1ccco1)CC2,32.1%
3,CC(C)c1cc(COCCCC(=O)O)no1,38.2%
4,CCc1nc(CCNC(=O)Nc2cc(C(N)=O)ccc2OC)cs1,-10.8%
5,O=C(NCC1CC1)c1c2c(N3CCCC3)ncnc2n2ccccc12,33.4%
6,N#Cc1cccnc1N[C@@H]1c2ccccc2C[C@@H]1O,22.9%
7,CCc1ccc(CNC(=O)NCc2nnc3n2CCC3)s1,25.1%
8,N#CC1(NC(=O)c2ccc(F)cc2OC(F)F)CCOCC1,8.12%
9,Cc1csc(N2CCCN(C(=O)C3(C#N)CCCC3)CC2)n1,-33.32%
10,NC(=O)CC1CCN(C(=O)NCc2ccccc2-n2cccn2)CC1,56.3%
11,c1csc(CN2CCCn3cnc(COCC4CC4)c3C2)c1,-1.55%
12,CCOCc1cccc(S(=O)(=O)Nc2ccn(CC)n2)c1,18.4%
13,COC(=O)c1cnc(C(=O)N(c2ccc(OC)c(F)c2)C(C)C)cn1,-54.5%
14,CC1COCCN1C(=O)COc1ccc(Oc2ccccn2)cc1 (stereo not drawn),8.99%
15,O=C(c1cnccn1)N1CCCC2(CCN(c3ncccn3)C2)C1 (stereo not drawn),9.63%
16,Cc1cc(CNc2cncc(C(=O)N(C)C)n2)c2[nH]c(C)c(C)c2c1,29.7%
17,O=C(c1cncnc1)N1CCCC(c2nccs2)C1 (stereo not drawn),13.54%
18,COc1cc(NC2CCN(C3CCS(=O)(=O)CC3)CC2)ncn1,-15%
19,O=C1N(Cc2ccc(F)c(F)c2)CCCC1(O)CNCc1ccccn1 (stereo not drawn),4.25%
20,CN1[C@@H]2CC[C@H]1CN(c1nc(-c3ccncc3)nc3c1cnn3C)CC2,71.3%
21,Cc1ccsc1[C@@H]1CCN(C(=O)c2cc3ccccc3[nH]2)C[C@H]1O,66.9%
22,COCc1ccc(C(=O)N2CCC(Oc3ccccc3)(C(=O)O)CC2)o1,-11.6%
23,CCC(C)c1noc(C2CCN(C(=O)Cn3nc(C)cc3C)CC2)n1 (stereo not drawn),40.8%
24,O=C(O)CCc1cccc(C2CCCN2Cc2ccc(F)c(F)c2)n1 (stereo not drawn),58%
25,CC(C)c1cc(C(=O)N2CCN(Cc3ccc(C#N)cc3)CC2)n[nH]1,82.5%
26,CCc1nnc(NC(=O)NCCN(C)C(=O)OC(C)(C)C)s1,1.98%

row,Structure (SMILES),INHIBITION
1,CNC(=O)c1cc2c(nc1N(C)C)CCN(c1ncc(F)cn1)CC2,50.3%
2,CNC(=O)N1CCC2(CC1)CN(C(C)C)Cc1cc(F)ccc12,42.3%
3,N#Cc1cccc(CN2C(=O)C3(CCNCC3)Nc3ccccc32)c1,25.5%
4,CN(C)S(=O)(=O)N1CCCC(c2cccc(Cc3ccc(Cl)cc3)n2)C1 (stereo not drawn),82.7%
5,Cc1nc(-c2ccc(F)c(F)c2)cc(C2CCNCC2)n1,-2.09%
6,Cc1cc(CC(C)Nc2ncnc3cccc(F)c23)[nH]n1 (stereo not drawn),19.3%
7,C[C@H](O)c1cnn(-c2ccccc2)c1,-13.1%
8,CCc1c(O)nc2nc(N3CCOCC3)nn2c1C,11%
9,CCc1nc(CN(C)c2nccc(N3CCCC(O)C3)n2)no1 (stereo not drawn),20.3%
10,CCN(C(=O)Nc1nncs1)C(C)c1cccc(OC)c1 (stereo not drawn),-5.22%
11,CCn1ccc(C(=O)N2CCCC2(C)c2nc(C)cc(N(C)C)n2)n1 (stereo not drawn),-4.51%
12,COc1ccc(N2CCC(N3C[C@H](NC(C)=O)[C@@H](C(C)C)C3)CC2)cc1,33%
13,c1ccc2ncc(CC3CCNCC3)cc2c1,-0.232%
14,O[C@]12CCNC[C@H]1CN(c1ncccc1Cl)CC2,7.6%
15,O=C(O)c1cnc(N2CCCC2)nc1COc1ccccc1,-14.8%
16,COCC(=O)N1CCc2ccccc2C12CCNCC2,40.5%
17,Cc1ccc(CN2CCN(Cc3nccn3C)[C@H]3CS(=O)(=O)C[C@H]32)o1,24.9%
18,CN(Cc1ccc(Cl)s1)C(=O)Nc1ccc(N(C)C)nc1,58.8%
19,CC(O)CN(C(=O)NC1CC1)C(C)C (stereo not drawn),55.4%
20,CCN1CC2(CC1=O)CN(C(=O)N(C)C)CCN(S(C)(=O)=O)C2 (stereo not drawn),31.9%
21,COc1cc(C(=O)NS(=O)(=O)c2cncc(Br)c2)cc(OC)c1C,-4.68%
22,COc1ccc(F)c(CN2CCCC(O)(CNCc3ccon3)C2=O)c1 (stereo not drawn),52%
23,COc1ccc(C(=O)N2C[C@@H](CN3CCCC3)[C@@H](CO)C2)c(C)c1,34.9%
24,CN(C)c1ncccc1CNS(=O)(=O)c1ccc(F)c(F)c1,11.2%
25,O=C(Cc1ccccc1)N1CC[C@H]2[C@@H]1CCC(=O)N2Cc1ccncc1,3.25%
26,CCN1CC(C(=O)NCCc2csc(-c3ccncc3)n2)CCC1=O (stereo not drawn),1.86%

row,Structure (SMILES),INHIBITION
1,CCN1CCCC1(C)c1nc(C)cc(N)n1 (stereo not drawn),-2.09%
2,CC(=O)Nc1nc(C2CCN(C(C)C)CC2)cs1,23.4%
3,CCN1CC(COC(=O)c2ccc(Br)cc2F)CC1=O (stereo not drawn),0.0459%
4,Cc1ccc(C)c(OCC(O)CN(C)CC(=O)Nc2cc(C)on2)c1 (stereo not drawn),84.3%
5,CCC(CO)N(Cc1ccsc1)Cc1ccccc1C#N (stereo not drawn),37.6%
6,COc1ccccc1C(=O)N1CC(=O)N(C2CCCCC2)CC(O)C1 (stereo not drawn),50.2%
7,CC(C)c1cc(CSCCC(=O)O)no1,-46.4%
8,O=C(c1cscn1)N1CCc2ncnc(-c3ccncc3)c2CC1,-7.24%
9,COc1cc(C2SCC(=O)Nc3ccsc32)cc(OC)c1O (stereo not drawn),43.7%
10,CC(=O)N1CCn2c(C(=O)N(C)C)cnc2C1,47.8%
11,Cc1cccc(Oc2nccnc2C2CCN(C(=O)C(C)(C)N)CC2)c1,47.1%
12,CC(C)NC(=O)C1CN(C(=O)Cc2ccccc2)CC12CCOCC2 (stereo not drawn),53.4%
13,O=C(COCCOc1ccccc1)NC1CCN(C(=O)C2CC2)CC1,29.9%
14,O=C(O)CSc1nnc(-c2ccn[nH]2)n1-c1ccccc1C(F)(F)F,27.4%
15,Cc1cnc(N)nc1NCCSCc1[nH]cnc1C,39.1%
16,COc1ccccc1N1CC(NC(=O)Cn2cc(C(C)C)nn2)CC1=O (stereo not drawn),-14.2%
17,Cc1cnn(CCNCC(O)c2cccc(Br)c2)c1 (stereo not drawn),16.8%
18,O=C(CCc1ccsc1)NC1CCN(c2cccc(F)c2)CC1,59.3%
19,CCCn1cc(-c2ccnc(NC3CCc4ccccc43)n2)c(C)n1 (stereo not drawn),82.2%
20,COC(=O)c1cccn1C1CCN(C(=O)c2c(C)noc2C)CC1,36.1%
21,CN1CCN2CCN(Cc3cc(=O)n4c5c(cccc35)CCC4)CC2C1 (stereo not drawn),13%
22,O=C1N[C@H]2OCCC[C@H]2[C@H](c2ccccc2C(=O)O)N1,-0.495%
23,Cc1nc(-c2ccc(S(=O)(=O)N3CCCCC3)cc2)co1,6.09%
24,Cc1ccc(NC(=O)CNC(C)CN2CCOCC2)c(F)c1 (stereo not drawn),41.5%
25,C=C(C)CN1CCC(NC(=O)Nc2cc(C(N)=O)ccc2OC)CC1,32.5%
26,Cc1n[nH]c(C)c1CCC(=O)NCC1CCOc2ccccc2C1 (stereo not drawn),49.9%

row,Structure (SMILES),INHIBITION
1,Cc1c(Cl)cccc1NC(=O)CN(Cc1cccnc1)C(C)C,73.2%
2,CN(C)C1COC2(CCN(C(=O)c3cccc(Cl)c3)CC2)C1 (stereo not drawn),-9.74%
3,COC[C@@H]1CCC[C@@]12CN(C(=O)N(C)C)CCO2,28.5%
4,CS(=O)(=O)N1CCC2(CCCN(Cc3ccccn3)C2)C1 (stereo not drawn),-11.6%
5,CCC1=NN2C(=N)C(=Cc3cccn3-c3ccc(Br)cc3)C(=O)N=C2S1,65.4%
6,N[C@H]1CN(CCOc2ccc(F)cc2)C[C@@H]1C1CC1,27.6%
7,Cc1nc(CN2CCN(CC3CCOC3)Cc3cccnc32)cs1 (stereo not drawn),41%
8,CCOc1ccc(C(=O)Nc2c(C)nc3cccc(C)n3c2=O)cc1,-14.7%
9,NS(=O)(=O)CCCC(=O)N1CCC2(CC1)c1ccccc1CC2O (stereo not drawn),-38.8%
10,Cc1ncsc1CN1C[C@@H]2CC[C@H]1CN(Cc1ccccc1)C2,15.5%
11,Cn1ncc2c(N[C@@H]3CS(=O)(=O)C[C@H]3O)nc(C(C)(C)C)nc21,54.4%
12,CC(C)c1nc(C2CCCN2Cc2ccccc2C#N)no1 (stereo not drawn),22.5%
13,CCN1CCN(Cc2coc(-c3cccc(F)c3)n2)CC1,65.2%
14,CCc1ccsc1C(=O)N1CCN(CC(N)=O)CC1,-53.5%
15,CC(=O)N1N=C(COc2ccc(C)cc2)OC1c1ccc(N(C)C)cc1 (stereo not drawn),11.9%
16,Cc1cc2c(=O)n3c(nc2s1)CCN(C(=O)c1c(C)noc1C)CC3,41.2%
17,CCC1CN(c2ncnc3nc[nH]c23)CCO1 (stereo not drawn),-2.03%
18,NC(=O)[C@@H]1CN2CCN(C(=O)C3CC3)C[C@@H]2[C@H]1c1ccccc1,16.9%
19,O=S(=O)(c1cccnc1)N1C[C@@H]2COC[C@]2(COCC2CC2)C1,65.1%
20,Cc1cccc(CO[C@@H]2CC[C@H]3[C@H]2OCCN3Cc2nccs2)n1,-44.2%
21,Cc1cnn(CC2CN(CCS(C)(=O)=O)CCO2)c1 (stereo not drawn),-31.4%
22,Cc1nnc(N2CCO[C@H]3[C@@H](OCc4ccccn4)CC[C@@H]32)s1,11.4%
23,Cc1cc(C(=O)N2CC[C@H]3[C@H](C[C@@H](CN4CCCC4)N3C)C2)c(C)o1,39.5%
24,CC[C@H]1CN(C(=O)CCn2c(C)cccc2=O)CC[C@@]1(C)O,-22.7%
25,CCOCCc1nc(-c2cnn3c(C)cc(C)nc23)no1,10.6%
